From PubChem BioAssay (NCATS)
Records with an inconclusive call do not appear. Entries that show only a call come without a potency. Unmarked numbers belong to inactive results. Calls of active or inactive are those of the source. The call rests on the fitted dose curve; in most records, active means well fitted curve in the direction sought with a large enough effect; inconclusive means small, poorly fitted or top-dose-only effect, or another doubt; inactive means no such curve, though single readings can be large; an effect the other way counts as inactive or inconclusive.

Columns and labels:
CRL-7250 = normal cell line; experiment: Cytotoxic Profiling of Annotated Libraries Using Quantitative High-Throughput Screening (AID 1296008); conditions: Five cell lines viability, CellTiter-Glo ATP luminescence, 48-72 h; max response: stronger effect = lower value; further: nearly all actives have a fitted effect of over 60% in size; further: potency means the concentration at half of the fitted maximal effect
Summary of the method: (§1)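 Cytotoxicity was measured as CellTiter-Glo ATP luminescence, read after 10 min at room temperature. Compound treatment of the cells lasted 48 or 72 hr at 37 degrees Celsius in a qHTS format.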

KB-3-1 = experiment: as above; conditions: Five cell lines viability, CellTiter-Glo ATP luminescence, 48-72 h; max response: stronger effect = lower value
Summary of the method: as §1

NIH3T3 [1] = experiment: as above; conditions: Five cell lines viability, CellTiter-Glo ATP luminescence, 48-72 h; max response: stronger effect = lower value
Summary of the method: as §1

C33A = experiment: Primary qHTS to identify gynecologic anti-cancer compounds using libraries of approved drugs and bioactive compounds (AID 1345084); conditions: Gynecologic cancer cell panel viability, ATPlite luminescence, 48 h; series mostly up to 57.5 µM; further: nearly all actives have a fitted effect of over 55% in size; further: potency means the concentration at half of the fitted maximal effect
Summary of the method: (§2)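 Cell viability after 48 h drug treatment, ATPlite luminescence readout; five doses.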

CAOV3 = experiment: as above; conditions: Gynecologic cancer cell panel viability, ATPlite luminescence, 48 h; series mostly up to 57.5 µM
Summary of the method: as §2

CASKI = experiment: as above; conditions: Gynecologic cancer cell panel viability, ATPlite luminescence, 48 h; series mostly up to 57.5 µM
Summary of the method: as §2

Es-2 = experiment: as above; conditions: Gynecologic cancer cell panel viability, ATPlite luminescence, 48 h; series mostly up to 57.5 µM
Summary of the method: as §2

HeLa = experiment: as above; conditions: Gynecologic cancer cell panel viability, ATPlite luminescence, 48 h; series mostly up to 57.5 µM
Summary of the method: as §2

Hek293T = experiment: as above; conditions: Gynecologic cancer cell panel viability, ATPlite luminescence, 48 h, control line for the selectivity index; series mostly up to 57.5 µM
Summary of the method: as §2

JEG-3 = experiment: as above; conditions: Gynecologic cancer cell panel viability, ATPlite luminescence, 48 h; series mostly up to 57.5 µM
Summary of the method: as §2

OV90 = experiment: as above; conditions: Gynecologic cancer cell panel viability, ATPlite luminescence, 48 h; series mostly up to 57.5 µM
Summary of the method: as §2

HaCat = experiment: Cytotoxic Profiling of Annotated Libraries Using Quantitative High-Throughput Screening (AID 1296008); conditions: Five cell lines viability, CellTiter-Glo ATP luminescence, 48-72 h; max response: stronger effect = lower value; further: nearly all actives have a fitted effect of over 60% in size; further: potency means the concentration at half of the fitted maximal effect
Summary of the method: as §1

NIH3T3 [2] = experiment: qHTS assay to identify novel small-molecules to repurpose for Merkel cell carcinoma treatment (AID 1296009); conditions: MCC and control cell lines, CellTiter-Glo viability, 72 h; series mostly up to 44.8 µM; further: nearly all actives have a fitted effect of over 60% in size
Summary of the method: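 72 hr, 37 degree celsius; NPC 8-pt / MIPE 11-pt dose response; compound pinned in DMSO; CellTiter-Glo, 10 min RT, luminescence; normalized to no-cell and DMSO controls.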

Compound	max response (CRL-7250) [%]	max response (KB-3-1) [%]	max response (NIH3T3 [1]) [%]	Potency (C33A)	Potency (CAOV3)	Potency (CASKI)	Potency (Es-2)	Potency (HeLa)	Potency (Hek293T)	Potency (JEG-3)	Potency (OV90)	max response (HaCat) [%]	outcome (KB-3-1)	outcome (NIH3T3 [1])	Potency (NIH3T3 [2])	Potency (HaCat)	Potency (NIH3T3 [1])	outcome (CRL-7250)	Potency (CRL-7250)
C=C(C(=O)OC[C@H]1O[C@@H](OC(=O)/C=C/c2ccccc2)[C@H](O)[C@@H](O)[C@@H]1O)C(O)CO (stereo not given in full)	-9.26	-8.71	1.83	inactive	inactive	inactive	inactive	inactive	inactive	inactive	inactive	–	–	–	–	–	–	–	–
O=C(NCCCN1CCOCC1)c1cnn2c(-c3ccccc3)cc(-c3ccccc3)nc12	-7.62	–	-12.1	inactive	inactive	inactive	inactive	inactive	inactive	inactive	inactive	-15.4	–	–	–	–	–	–	–
O=C(NS(=O)(=O)c1ccc(Br)s1)c1ccc(Cl)cc1Cl	-22.3	–	-6.08	inactive	inactive	inactive	inactive	inactive	inactive	inactive	inactive	3.71	–	–	–	–	–	–	–
CCN1CCC[C@@H]1CNC(=O)c1ccc2c(c1)NC(=O)c1cccc(C)c1S2	2.08	–	–	inactive	inactive	inactive	inactive	inactive	inactive	inactive	inactive	–	inactive	inactive	inactive	–	–	–	–
N#CC(CCCN1CCN(/N=C/c2cccnc2)CC1)(c1ccccc1)c1ccccc1	-20.5	–	-25.1	inactive	inactive	inactive	inactive	inactive	inactive	inactive	inactive	-26.9	–	–	–	–	–	–	–
Cc1cc(C(C)Nc2ccccc2C(=O)O)c2nc(N3CCOCC3)cc(=O)n2c1 (stereo not given)	-22.4	–	–	inactive	inactive	–	inactive	inactive	–	–	inactive	–	–	–	–	7.31 µM (active)	23.1 µM (active)	–	–
CNC(=O)c1cc(Oc2ccc(NC(=O)c3cccc(C(F)(F)F)c3)cc2)ccn1	-16.9	–	-24.9	inactive	inactive	inactive	inactive	inactive	inactive	inactive	inactive	-5.26	–	–	–	–	–	–	–
COc1ccc(S(=O)(=O)Nc2c(C)cc(C)cc2C)cc1	–	–	0.769	inactive	inactive	inactive	inactive	inactive	inactive	inactive	inactive	-0.296	–	–	–	–	–	inactive	–
CCOc1cc(C(C)(C)C)ccc1C1=NC(C)(c2ccc(Cl)cc2)C(C)(c2ccc(Cl)cc2)N1C(=O)N1CCN(CCCS(C)(=O)=O)CC1 (stereo not given)	–	–	–	inactive	–	–	inactive	inactive	inactive	inactive	inactive	–	–	–	–	20.6 µM (active)	9.2 µM (active)	–	5.17 µM (active)
COc1cccc(-c2cc(F)ccc2C2Cc3nc(N)nc(C)c3C(=O)N2)n1 (stereo not given)	–	–	–	–	–	–	–	–	0.282 µM (active)	–	–	–	–	–	–	0.0461 µM (active)	0.058 µM (active)	–	0.146 µM (active)
O=C(NNc1nc2cc(F)ccc2n2cccc12)c1cnccn1	–	–	–	–	–	inactive	7.08 µM (active)	inactive	3.55 µM (active)	inactive	5.01 µM (active)	–	–	–	–	3.26 µM (active)	4.11 µM (active)	–	1.3 µM (active)
CC1(C)CC[C@]2(C(=O)O)CC[C@]3(C)C(=CCC4[C@@]5(C)C[C@@H](O)[C@H](O)[C@@](C)(CO)C5CC[C@]43C)[C@@H]2[C@@H]1O (stereo not given in full)	2.24	–	4.68	inactive	inactive	inactive	inactive	inactive	inactive	inactive	inactive	-17.5	–	–	–	–	–	–	–
COc1cc(C(C)C)c(Oc2cnc(N)nc2N)cc1I	-1.85	–	-1.33	inactive	inactive	inactive	inactive	inactive	inactive	inactive	inactive	-19.2	–	–	–	–	–	–	–
O=C1c2ccc(Nc3ccc(F)cc3F)cc2CCc2ccc(OCC(O)CO)cc21 (stereo not given)	-2.8	–	-2.95	inactive	inactive	inactive	inactive	inactive	inactive	inactive	inactive	0.902	–	–	–	–	–	–	–
CCCn1ncc(CN2CCCC(C(=O)c3cccc(OC(C)C)c3)C2)c1C (stereo not given)	-26.8	–	-15.4	inactive	inactive	–	inactive	inactive	inactive	inactive	–	4.33	–	–	–	–	–	–	–
